IC50 data for 8 compounds are collected here from PubChem BioAssay AID602182 (The Scripps Research Institute Molecular Screening Center, 2012).

The term IC50 denotes the concentration at which inhibition is half-maximal.

This is one part of the list. A number with no mark means an inactive call. No rule for the calls is given here.

The nature of this assay: quenching of GFP signal – biochemical, fluorescence, artefact control for Rin1-Abl interaction inhibitor project, dose response (AID 602182).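 Also: ABL1-eGFP fusion protein alone without its RIN1 binding partner.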 The following applies: GFP fluorescence interference/quenching counterscreen. In general terms: The purpose of a counterscreen is to sort out artefacts and off-target activity.
Regarding `CN(Cc1c(F)cccc1Cl)C(=O)CNC(=O)c1ccc2c(c1)OCO2`, the IC50 is above 67.6 µM.

Consider `C=CCn1c2ccccc2c2nnc(SCc3[nH]c(=O)[nH]c3C(=O)CCCCC(=O)OCC)nc21`, for which the IC50 is above 67.5 µM.

`CC(OC(=O)c1ccccc1NCCO)C(=O)Nc1ccnn1C(C)C` (stereo not drawn): the IC50 was above 67.5 µM.

On to `C[C@@H]1CN([C@H](C)CO)S(=O)(=O)c2ccc(C#C[C@@H](C)O)cc2O[C@@H]1CN(C)Cc1ccc(-c2ccccc2)cc1`, for which the IC50 was above 67.5 µM.

Consider `Cc1ccccc1CN1C[C@@H]2C[C@@H](c3ccc4nsnc4c3)N3CCC[C@@]23C1=O`, for which the IC50 was above 67.5 µM.

In the case of `Nc1cc(=O)c2[nH]cnc2[nH]1`, the IC50 is above 67.7 µM.

Turning to `CN(C(=O)c1ccc(NC(=O)Cc2cccc(NC(=O)C3CCN(C(=O)c4ccccc4)CC3)c2)cc1)C1CC1`, the IC50 was above 67.6 µM.

As to `CCOC(=O)N1CCN(C(=O)C2CCN(c3ncnc4c3sc3cccc(F)c34)CC2)CC1`, the IC50 is above 67.6 µM.
